Rows were chosen to be rich in hits. Some 10% of all compounds tested hit in one or more screens of this group.
CtBP-E1A blk = inhibitors of CtBP/E1A interaction; AlphaScreen GST-E1A/His-CtBP binding, 1536-well; hits give low values; activity change, % (no concentration beside the values); hit rate 0.49% among 340,000; AID 651724; in the data active = activity change below about -65%; inconclusive = mostly about -30% to -63%; note: % is set by controls: 0 for no effect and ±100 for the full control effect
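GST-E1A and His-tagged CtBP (125 nM each as 5X stock) were preincubated with pin-transferred compound for 2 h at 37 °C in the dark, then glutathione donor and nickel acceptor beads were added for 1 h before AlphaScreen reading.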
G9a inh-1 = blocks human histone lysine methyltransferase G9a; G9a H3K9 monomethylation, AlphaScreen, 2 h; Q96KQ7; Potency, µM (titrated, usually from 102 µM), inactives show at the highest dose activity, negative = inhibition, usual class: inhibitors; hit rate 8.8% among 350,000; note: potency is the fitted concentration of half-maximal effect; % is set by controls: 0 for no effect and ±100 for the full control effect; nearly all actives have a fitted effect of over 75% in size
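Using a bead-based AlphaScreen, monomethylated H3K9 product from 2 h room-temperature reactions (G9a 20 nM, peptide 500 nM, SAM 20 uM) was detected with 0.5 ug/mL rabbit anti-H3K9me1 antibody.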
BAZ2B inh = blocks human BAZ2B; Q9UIF8; AlphaScreen BAZ2B-H3K14Ac peptide displacement; Potency, µM (highest dose often 114 µM), for inactives: at the top dose activity change, negative = inhibition, most hits filed as inhibitors; hit rate 4.4% among 360,000; note: potency is the fitted concentration of half-maximal effect; % is set by controls: 0 for no effect and ±100 for the full control effect; nearly all actives have a fitted effect of over 60% in size
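Inhibition is scored as reduced AlphaScreen emission. The BAZ2B/b-H3(5-23)K14Ac complex (50 nM each) in PBS pH 7.4, 0.01% Tween-20 meets compound (up to 110 uM) for 30 min at RT before bead addition.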
Six1-Eya2 blk = inhibitors of human Six1/Eya2 interaction | activity change, % (concentration not given with the values) | Q15475+O00167 | AlphaScreen GST-Six1/His-Eya2 binding, biochemical; hits give low values | hit rate 0.56% among 360,000; in the data active = activity change below about -65%; inconclusive = mostly about -30% to -63%; note: % is set by controls: 0 for no effect and ±100 for the full control effect
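Six1/Eya2 binding was read as AlphaScreen signal after compounds were pinned into GST-Six1 plus His-tagged Eya2 (5X stock 250/500 nM) in pH 8.0 Tris/NaCl/TCEP buffer, beads added, then incubated 1 h, 37 C, dark.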
HP1b chromo inh = inhibitors of HP1-beta chromodomain binding to methylated histone tails; AlphaScreen HP1-beta / biotin-H3K9me3 peptide binding; Potency, µM (series often up to 114 µM), for the others: top-dose activity change, negative = inhibition, most hits filed as inhibitors; hit rate 0.56% among 390,000; AID 540317; note: potency is the fitted concentration of half-maximal effect; nearly all actives have a fitted effect of over 70% in size
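HP1-beta protein (50 nM final) preincubated 30 min at room temperature with biotinylated H3(1-18)K9me3 peptide (50 nM) in PBS pH 7.4, 0.01% Tween-20, then compound added for 30 min. AlphaScreen streptavidin donor/nickel chelate acceptor beads (10 ug/mL final), 30 min dark, luminescence read.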
JMJD2A Tudor inh = JMJD2A Tudor domain (human) inhibition; Potency, µM (highest dose often 114 µM), for inactives: top-dose activity change, negative = inhibition, usual class: inhibitors; O75164; AlphaScreen JMJD2A-Tudor / H3K4me3 peptide binding; hit rate 4.4% among 390,000; note: potency is the fitted concentration of half-maximal effect; % is set by controls: 0 for no effect and ±100 for the full control effect; nearly all actives have a fitted effect of over 50% in size
Target sequence (O75164 whole entry, looked up, the tested form may be a part): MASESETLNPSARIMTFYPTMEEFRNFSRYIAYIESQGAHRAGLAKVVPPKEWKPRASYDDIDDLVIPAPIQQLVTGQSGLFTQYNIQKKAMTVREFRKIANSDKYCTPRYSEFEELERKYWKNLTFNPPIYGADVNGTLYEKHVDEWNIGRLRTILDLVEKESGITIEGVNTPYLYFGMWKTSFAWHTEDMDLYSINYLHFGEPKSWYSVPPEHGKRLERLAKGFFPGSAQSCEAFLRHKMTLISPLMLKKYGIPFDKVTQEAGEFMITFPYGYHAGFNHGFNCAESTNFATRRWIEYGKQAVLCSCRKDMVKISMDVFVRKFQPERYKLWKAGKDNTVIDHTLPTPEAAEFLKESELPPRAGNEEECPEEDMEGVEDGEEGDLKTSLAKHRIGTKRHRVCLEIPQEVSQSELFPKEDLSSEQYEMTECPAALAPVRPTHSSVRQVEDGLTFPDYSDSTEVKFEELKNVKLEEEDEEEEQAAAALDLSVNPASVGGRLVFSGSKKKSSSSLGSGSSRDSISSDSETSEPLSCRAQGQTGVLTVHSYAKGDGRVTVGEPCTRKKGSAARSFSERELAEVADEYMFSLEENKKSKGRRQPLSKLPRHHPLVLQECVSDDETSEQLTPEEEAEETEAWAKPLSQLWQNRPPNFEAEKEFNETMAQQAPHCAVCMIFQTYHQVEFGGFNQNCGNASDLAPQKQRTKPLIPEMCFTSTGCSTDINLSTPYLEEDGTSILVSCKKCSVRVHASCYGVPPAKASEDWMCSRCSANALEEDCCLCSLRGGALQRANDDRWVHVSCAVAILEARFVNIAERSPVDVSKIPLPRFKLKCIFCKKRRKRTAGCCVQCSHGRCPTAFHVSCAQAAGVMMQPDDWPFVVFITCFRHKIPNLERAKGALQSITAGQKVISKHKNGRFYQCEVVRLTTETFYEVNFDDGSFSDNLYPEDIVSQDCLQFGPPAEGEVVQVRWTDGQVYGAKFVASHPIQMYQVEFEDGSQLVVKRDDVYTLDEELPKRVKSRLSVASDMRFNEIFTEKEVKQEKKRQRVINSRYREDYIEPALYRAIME
JMJD2E confirm = confirmation of inhibitors of human JMJD2E demethylase. shares compounds with JMJD2A Tudor inh. Recombinant JMJD2E, FDH-coupled NADH fluorescence (FDH is formaldehyde dehydrogenase). Potency, µM (doses to about 56.8 µM), for the others: at the highest dose activity change, negative = inhibition, most hits filed as inhibitors. hit rate 93% among 140
FDH inh = FDH (Pseudomonas putida) inhibition counter-screen; hit rate 10% among 140; FDH enzyme assay, NADH fluorescence kinetic; shares compounds with JMJD2A Tudor inh; Potency, µM (top dose mostly 56.7 µM), without a hit: at the highest dose activity, negative = inhibition, actives largely listed as inhibitors
G9a inh-2 = confirmation of human histone methyltransferase G9a inhibitors. G9a H3K9 monomethylation, AlphaScreen, 2 h. Potency, µM, hits mostly inhibitors. shares compounds with JMJD2A Tudor inh. hit rate 89% among 370; note: potency is the fitted concentration of half-maximal effect; nearly all actives have a fitted effect of over 65% in size
RGS4 inh = inhibits human RGS4, hit validation | Potency, µM, usual class: inhibitors | RGS4 GAP activity, Transcreener GDP fluorescence polarization | hit rate 80% among 25 | AID 602388 | shares compounds with JMJD2A Tudor inh
* marks the source's active call; other numbers are inactive results; ? = inconclusive; nt = no result given; [ ] = dose if it differs, or a comment. Unless noted, calls come from the whole dose curve; as a rule, active = well fitted curve in the direction sought with a large enough effect; inconclusive = small, poorly fitted or top-dose-only effect, or another doubt; inactive = no such curve, though single readings can be large; an effect the other way counts as inactive or inconclusive.

SMILES	CtBP-E1A blk	G9a inh-1	BAZ2B inh	Six1-Eya2 blk	HP1b chromo inh	JMJD2A Tudor inh	G9a inh-2	others
O=c1c(Cc2ccc(F)cc2)c(O)ccn1CCc1cnc[nH]1	nt	-2.4%	-10.0%	-1.6	27.3%	-19.0%	nt
CC(c1nc2ccccc2n1Cc1ccccc1)N1CCCCC1 (stereo not drawn)	-2.6	15.2%	0.0%	6.9	17.7%	-16.9%	nt
OCCn1c(C(F)(F)F)nc2ccccc21	6.2	-5.5%[59 µM]	5.9%	-2.6	26.0%	0.0%	nt
Cc1cc(C)c2nc3sc(=Cc4ccc(-c5ccccc5C(=O)O)o4)c(=O)n3c2c1	-5.2	nt	nt	-29.3	nt	nt	nt
CC1(C)CC(=O)C(C(c2ccc(F)cc2)C2C(=O)CC(C)(C)CC2=O)C(=O)C1	-6.0	?	2.2%	1.3	52.3%	-2.2%	nt
COc1ccc(N2CCN(Cc3nc(N)nc(Nc4ccc(C)c(Cl)c4)n3)CC2)cc1	?	1.58µM*	25.1µM*	?	-48.4%	35.5µM*	7.08*
COc1ccc(OCC(=O)Nc2cc(OC)ccc2N2CCCCC2)cc1	2.0	21.2%	-22.5%	-10.5	33.6%[57 µM]	-5.2%	nt
Cc1cccc(OCc2nnc(SCC(=O)Nc3cccc(C(=O)N4CCOCC4)c3)o2)c1C	-4.0	2µM*	-21.3%	0.6	12.2%	-8.9%	5.01*
CCOC(=O)N1CCc2c(sc(NCc3cccs3)c2C(=O)Nc2ccc(OC)cc2OC)C1	nt	2.82µM*	?	nt	-18.6%	3.16µM*	3.63*
CCn1c2ccccc2c2cc(CN3CCN(Cc4ccc(Cl)cc4)CC3)ccc21	nt	0.501µM*	15.8µM*	nt	?	7.94µM*	22.4*
COc1ccccc1Nc1ncc(-c2cccs2)s1	-18.0	?	?	-12.8	?	?	nt	RGS4 inh=?
O=C(CSc1nnc2c(n1)[nH]c1ccccc12)Nc1ccc2c(c1)OCO2	-23.4	1.78µM*	-33.2%	-21.5	-1.4%	-18.5%	1.59*
O=C(CSc1nc2ccccc2s1)Nc1ccc(Cl)c(C(=O)O)c1	-23.4	2.82µM*	-37.7%	-10.5	?	50.1µM*	2.83*
Cc1ccc2nc(N)[nH]c(=O)c2c1Sc1ccncc1	nt	?	nt	nt	nt	nt	11.5*
CCc1ccc(/C=C(/C#N)C(N)=S)s1	-0.3	?	?	17.4	17.6%	-16.8%	nt
CC1CCN(C(=O)CCNC(=O)Cn2cnc3sc4c(c3c2=O)CCCC4)CC1	-14.8	-7.0%[59 µM]	11.0%	-0.8	32.1%	1.4%	nt
COc1cc(NC(=O)CSc2nccc(C)n2)c(C(=O)O)cc1OC	6.9	?	?	2.5	23.2%	-31.0%	nt
CCOC(=O)C1=C(Cn2cnc3ccccc32)NC(=O)NC1c1ccc(Cl)cc1 (stereo not drawn)	4.8	-26.7%[59 µM]	-22.7%	-0.5	22.7%	-3.2%	nt
COc1cccc(CN2CCN(Cc3cccc4nonc34)CC2CCO)c1 (stereo not drawn)	1.5	-2.1%	-1.1%	1.7	?	?	nt
O=C(Nc1nnc(-c2ccccc2)s1)C1CCCN(C(=O)c2ccoc2)C1 (stereo not drawn)	nt	nt	nt	nt	?	-32.6%	nt	RGS4 inh=23.8*
CCCNC(=O)c1ccc2c(=O)n3c(-c4ccc(C)cc4)csc3nc2c1	-0.8	?	7.08µM*	-0.1	-25.2%	22.4µM*	0.564*
COc1ccc(Cl)cc1NC(=O)c1c(NCc2cccnc2)sc2c1CCCC2	nt	?	?	nt	-0.4%	?	1.82*
O=C(NCc1ccccc1)c1ccc2c(c1)CCN2S(=O)(=O)c1ccc(Cl)cc1	nt	3.1%[59 µM]	-10.5%	nt	32.5%	-9.7%	nt
COc1cc(CNc2ccc(N3CCCC3)cc2)ccc1OCc1ccccc1	?	?	12.6µM*	?	?	35.5µM*	2.52*
CCCC(=O)N1CCC1(C)C(=O)NS(=O)(=O)c1ccccc1Cl (stereo not drawn)	-2.5	nt	nt	5.3	nt	nt	nt
SMILES	CtBP-E1A blk	G9a inh-1	BAZ2B inh	Six1-Eya2 blk	HP1b chromo inh	JMJD2A Tudor inh	G9a inh-2	others
CCCCN(C(=O)c1cc(=O)[nH]c2ccccc12)c1c(N)n(CCC)c(=O)[nH]c1=O	10.9	-22.1%	-2.2%	-0.6	36.0%	16.2%	nt
CC(C)C(C=Cc1ccccc1)=NNS(=O)(=O)c1ccccc1	3.6	nt	nt	5.8	nt	nt	nt
CCCCNC(=O)c1[nH]c(C2CCNCC2)nc1-c1cccc(C(F)(F)F)c1	-0.2	nt	nt	-4.8	nt	nt	nt
Cc1ccnc(NC(c2cccnc2)c2ccc3cccnc3c2O)c1 (stereo not drawn)	-98.7*	6.31µM*	7.08µM*	-86.0*	?	22.4µM*	nt	JMJD2E confirm=31.6µM*;FDH inh=?
COc1ccc(C(=O)Nc2ccc(N3CCCC3)cc2)cc1OC	-6.0	2.51µM*	?	-13.1	-1.1%	?	2.51*
CCN(CC)c1ccc(NC(=O)Nc2cccc(C(C)=O)c2)cc1	?	1.78µM*	31.6µM*	0.0	-69.1%	35.5µM*	3.17*
COC(=O)Cc1sc(-c2ccccn2)nc1-c1ccccc1	nt	2.24µM*	9.6%	11.5	?	-26.2%	5.02*
Clc1cccc(Cl)c1CNc1ccc(N2CCCC2)cc1	-21.8	1.78µM*	20µM*	?	17.8µM*	17.8µM*	3.99*	RGS4 inh=9.47*
O=C(N/N=C/c1ccccc1O)c1cccc2ccccc12	nt	nt	5.8%	-5.0	36.9%	-9.6%	nt
O=[N+]([O-])c1ccc(NC(=S)NCCc2ccc(Cl)cc2)cc1	5.4	-35.6%[59 µM]	?	-27.3	-21.7%	?	nt
O=c1cc(CSc2ncn[nH]2)[nH]c2c(Cl)cccc12	nt	9.7%[59 µM]	1.2%	nt	25.2%[57 µM]	-12.7%	nt
CCCCOc1ccc(Cn2c(=O)oc3ccc(C)cc32)cc1	nt	13.7%[59 µM]	9.3%	nt	32.2%	4.8%	nt
COc1ccc(N2CCN(CC(=O)Nc3cc(C)on3)CC2)cc1	1.6	1.78µM*	20µM*	4.7	?	2.82µM*	1.59*

Screening data (PubChem BioAssay)
